Source: PubChem BioAssay (The Scripps Research Institute Molecular Screening Center)
Shown are actives, neighbours in structure and some others; about 2.9% of the full set was active somewhere.
PAFAH1B3 inh = inhibitors of human PAFAH1B3; Q15102; recombinant PAFAH1B3, FP-rhodamine probe, fluorescence polarization; inhibition, % at 3.39 µM; 0.28% of 340,000 active;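 active = inhibition above the screen-wide average of all tested compounds plus 3 SD, cut at about 25% in these data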;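 also: 0% = enzyme with DMSO only and 100% = wells lacking PAFAH1B3 protein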
rCAG binder = r(CAG) repeat RNA binding | inhibition, % at 3 µM | 1.3% of 370,000 active | TO-PRO-1 dye displacement fluorescence;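 active = inhibition above the plate cutoff, the mean of all test compounds on that plate plus 3 SD, cut at about 35% in these data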;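 also: 0% = DMSO alone and 100% = 100 µM mitoxantrone as full dye displacement; higher means more dye released from RNA so lower well fluorescence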
EBNA-1 inhibitor = blocks EBNA-1 binding to DNA; 0.34% of 300,000 active; AID 1950; EBNA-1 DNA binding, fluorescence polarization; inhibition, % at 14.8 µM; in the data active = inhibition above about 28%
ZTA counter = blocks Epstein-Barr virus ZTA, an EBNA-1 counter-screen; P03206; ZTA-DNA binding, fluorescence polarization; inhibition, % at 11 µM; 0.15% of 320,000 active; AID 2234; in the data active = inhibition above about 33%
Target sequence (P03206 whole entry, looked up): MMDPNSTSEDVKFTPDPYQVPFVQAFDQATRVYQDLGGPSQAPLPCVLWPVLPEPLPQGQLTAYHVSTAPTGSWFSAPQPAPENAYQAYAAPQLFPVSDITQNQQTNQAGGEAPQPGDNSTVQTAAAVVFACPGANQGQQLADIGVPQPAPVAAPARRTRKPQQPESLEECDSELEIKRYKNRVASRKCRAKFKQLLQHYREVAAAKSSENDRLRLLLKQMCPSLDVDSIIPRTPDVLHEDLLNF
PAFAH1B2 FP inh = blocks human PAF acetylhydrolase 1b catalytic subunit 2; P68402; recombinant PAFAH1B2, FP-rhodamine activity probe, fluorescence polarization; inhibition, % at 3.39 µM; 1.2% of 340,000 active; AID 492953;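 active = inhibition above the mean of all tested compounds plus 3 SD, cut at about 24% in these data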;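 also: 0% = enzyme with DMSO and 100% = wells lacking PAFAH1B2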
Target sequence (P68402 whole entry, looked up): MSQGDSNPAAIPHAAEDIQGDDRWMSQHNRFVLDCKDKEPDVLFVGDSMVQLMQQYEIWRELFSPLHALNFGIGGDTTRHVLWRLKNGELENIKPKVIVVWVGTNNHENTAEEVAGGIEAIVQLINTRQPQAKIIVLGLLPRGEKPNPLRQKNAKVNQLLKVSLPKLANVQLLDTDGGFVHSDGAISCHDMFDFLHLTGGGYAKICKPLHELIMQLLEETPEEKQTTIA
PAFAH2 FP inh = inhibitors of human PAFAH2 | recombinant PAFAH2, FP-rhodamine activity probe, fluorescence polarization | 0.99% of 340,000 active | Q99487 | AID 492956 | inhibition, % at 3.39 µM;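 active = inhibition above the mean over all tested compounds plus 3 SD, cut at about 30% in these data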;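 also: inhibitors block probe labeling of enzyme so polarization drops; 0% = enzyme with DMSO and 100% = wells lacking PAFAH2 protein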
PAFAH2 confirm = PAFAH2 (human) inhibition, confirmed | recombinant PAFAH2, FP-rhodamine activity probe, fluorescence polarization | inhibition, % at 3.39 µM | AID 493030 | shares compounds with PAFAH2 FP inh | 65% of 2,300 active;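 active = mean inhibition over three repeats above a set limit taken from the earlier primary screen, cut at about 30% in these data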;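 also: inhibitor blocks binding of rhodamine activity probe so polarization falls; 0% = enzyme with DMSO and 100% = wells lacking PAFAH2 protein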
Numbers without * were called inactive; / = no result shown.

SMILES	PAFAH1B3 inh	rCAG binder	EBNA-1 inhibitor	ZTA counter	PAFAH1B2 FP inh	PAFAH2 FP inh	PAFAH2 confirm
CC(=O)Nc1ccc(Nc2nc3ccccc3nc2NS(=O)(=O)c2ccccc2)cc1	8	34	9	0	0	9	/
COc1cccc(NC(=O)COC(=O)c2ccccc2SCC(=O)N2CCCC2)c1	1	2	5	10	-1	82*	81*
COCCN(C(=S)Nc1cccc(C)c1)C(C)c1cccs1 (stereo unspecified)	8	0	2	5	4	15	/
O=C(NN=Cc1ccc(F)cc1)c1ccccc1NS(=O)(=O)c1cccs1	7	26	/	/	5	15	/
CCCCC(=O)NC(=S)Nc1cc(C(=O)O)ccc1OC	10	0	-10	-5	-1	3	/
O=c1c2ccccc2nc2n1CC/C2=C/N1CCN(c2cccc(C(F)(F)F)c2)CC1	21	/	2	-8	23	33*	-1
CCOc1cc(C(=O)OCC(=O)Nc2ncc(Cl)c(C)c2Cl)ccc1OCC(=O)N1CCOCC1	3	5	2	11	0	55*	54*
Cc1noc(C)c1COc1ccc(C(=O)OCC(=O)NC23CC4CC(CC(C4)C2)C3)cc1	7	-2	6	-2	2	81*	80*
COc1cc(/C=C/C(=O)OCC(=O)NCc2ccccc2OC)ccc1O	15	-2	-2	10	11	50*	49*
O=C(Nc1ccccc1C(=O)NCCc1ccccc1)c1cnccn1	11	1	5	2	10	32*	8
COc1cc(/C=C/C(=O)OCC(=O)N(C)Cc2ccccc2)ccc1O	1	5	/	9	3	33*	19
O=C(CSc1nnc(-c2ccc(Cl)cc2)n1-c1ccccc1)Nc1ccc(Oc2ccccc2)cc1	/	5	/	/	/	/	/
CC(CNC(=O)COC(=O)c1ccco1)c1ccccc1 (stereo unspecified)	3	-1	/	15	0	57*	48*
O=C(NCCc1c[nH]c2ccccc12)c1ccc(Sc2ccccc2Cl)c([N+](=O)[O-])c1	/	13	/	/	/	/	/
COc1ccc(S(=O)(=O)N2CCOCC2)cc1NC(=O)CN1CCCc2ccccc21	16	7	/	/	2	66*	56*
Cc1ccc(N=Nc2c(O)ccc3n[nH]nc23)cc1	2	9	/	/	8	30*	23
COC(=O)C1CN(Cc2ccccc2)CCS(=O)(=O)N1Cc1ccc(OC)cc1 (stereo unspecified)	/	0	/	/	/	/	/
COc1ccc(N2CC(O)=C(c3nc(-c4ccc(F)cc4)cs3)C2=N)cc1OC	10	13	-16	-19	1	41*	42*
CC1CCN(C(=O)COC(=O)c2cccs2)CC1	3	1	/	/	6	35*	21
O=C(COC(=O)c1ccccc1Br)Nc1ccc(F)cc1	5	-2	5	4	5	76*	70*
CSc1c(N(C)C)c(=O)c1=S	/	1	/	/	/	/	/
Cc1ccc(C(=O)OCC(=O)NCc2ccco2)cc1	2	0	2	8	1	45*	37*
CCc1nn(C(CC)C(=O)NCc2cccc(OC)c2OC)c(=O)c2cc3occc3n12 (stereo unspecified)	6	-6	5	9	6	2	/
O=C(O)CCc1[nH]c2ccccc2c1Sc1ccccc1	4	26	18	12	10	31*	25
CCS(=O)(=O)c1ccc(O)c(NC(=O)CC2(CC(=O)O)CCCC2)c1	2	-1	3	6	-1	37*	27
SMILES	PAFAH1B3 inh	rCAG binder	EBNA-1 inhibitor	ZTA counter	PAFAH1B2 FP inh	PAFAH2 FP inh	PAFAH2 confirm
CC1(C)CC(=O)C/C(=N/NC(=O)COc2ccc(Cl)cc2Cl)C1	11	3	-4	-14	-2	40*	22
Cc1cc(C)cc(NC(=O)C(Sc2nnc(C)c(=O)[nH]2)c2ccccc2)c1 (stereo unspecified)	4	27	15	-7	5	8	/
Cc1ccc(S(=O)(=O)N[C@H](CNCc2ccccc2)C(C)C)cc1	/	-1	/	/	/	/	/
O=C1c2cccc3cccc(c23)C(=O)N1OS(=O)(=O)c1ccc(Cl)cc1	10	1	7	-4	3	33*	34*
COc1ccccc1NS(=O)(=O)c1ccc(O)c(C(N)=O)c1	9	-2	-9	-2	-3	-5	/
O=C(O)CNC(=O)C1(NC(=O)OCc2ccccc2)CCCC1	4	0	/	/	7	-6	/
Cc1ccc(NC(=O)COC(=O)c2c[nH]c3ccccc23)cc1C	4	5	/	22	4	71*	71*
Cc1cccc(C(=O)O/N=C(\N)Cc2ccc([N+](=O)[O-])cc2)c1	5	0	-3	-1	0	37*	30
O=C(COC(=O)Cc1ccsc1)NC1CCCCCC1	4	-1	9	-2	11	14	/
CC(=O)Oc1ccc(/C=C/c2nc3ccccc3c(=O)o2)cc1	9	12	3	-9	7	50*	57*
CCCCCn1nnnc1C1(C)CCSCC(=O)N1Cc1ccco1 (stereo unspecified)	/	0	/	/	/	/	/
O=C(NC1CCCCC1)C(c1ccnc2ccccc12)n1c(=O)c(-c2ccco2)nc2ccccc21 (stereo unspecified)	/	33	/	/	/	/	/
Cc1ccc(/C=C2\SC(=S)N(CCCC(=O)Nc3ccc(O)cc3)C2=O)cc1	2	6	-4	-4	2	-5	/
Cc1ccsc1C(=O)OCc1nnc(-c2ccccc2)o1	2	2	/	/	2	51*	29
O=C(COC(=O)c1ccc(O)cc1)Nc1ccc2c(c1)OCCO2	5	2	/	/	-5	78*	69*
O=C(COC(=O)c1ccc2ncsc2c1)NCc1ccccc1Cl	3	4	/	/	8	84*	67*
Cc1ccc(NC(=O)c2sc3nc4c(c(-c5ccco5)c3c2N)CCC4)cc1	4	24	-2	-9	4	11	/
O=C(COC(=O)/C=C/c1cccc(F)c1)Nc1ccccc1	12	0	-4	-21	3	76*	82*
O=C(COC(=O)/C=C/c1ccco1)NCc1ccccc1Cl	7	-1	-5	3	7	75*	63*
CCOc1ccc(C(=O)Nc2nnc(NC(=S)Nc3ccccc3)s2)cc1	-32	27	-3	-17	-11	-25	/
Cc1ccc(C(=O)OCC(=O)NC(C)c2ccccc2)s1 (stereo unspecified)	1	-1	/	/	1	78*	69*
Cc1ccccc1C(=O)OCC(=O)Nc1cccc(S(=O)(=O)NC2=NCCC2)c1	5	4	/	/	3	14	/
O=c1oc(-c2ccc(Br)o2)nc2ccccc12	10	2	0	-7	3	60*	65*
